Bioassay records from PubChem BioAssay.
Only some compounds are listed: those with a hit (about 6.6% of all), similar ones and a draw of the others.
Beta apoptosis = inhibitors of cytokine-induced beta cell apoptosis, primary screen, luminescence | INS-1E cytokine-induced death, ATP luminescence, 48 h; percent of positive-control rescue, neutral wells zero | protection from apoptosis, % (concentration not given with the values) | actives 0.8% (n = 300,000);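 active = Every replicate reaches about 75%, or at least half do and their mean reaches it too, limit read from the data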;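 note: higher means more ATP so stronger rescue from cytokine killing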
NR3A LBD binder = binders of NR3A ligand-binding domain, primary screen, biophysical, differential scanning fluorimetry, uHTS; Glutamate receptor ionotropic, NMDA 3A (GRIN3A) ligand-binding domain; NR3A LBD differential scanning fluorimetry, Tm shift; 0% = protein alone, 100% = glycine-bound protein; Tm shift relative to glycine control, % at 25 µM; actives 2.5% (n = 340,000); AID 1259313, 2017;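 active = melting temperature shift of at least 10% of the positive control shift, at one fixed dose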
CSC inhib = cancer stem cell viability inhibitors, primary screen, luminescence; cancer stem cell-like cells viability; inhibition, % at 7.5 µM; actives 1.1% (n = 300,000); in the data active = inhibition above about 75%; tested in HMLE shEcad cells
MPTP block = mitochondrial permeability transition pore inhibitors, primary screen, biochemical, isolated mouse mitochondria, absorbance. inhibition, % at 10 µM. Ca2+ swelling absorbance, 30 min. actives 1.4% (n = 360,000);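 active = inhibition of 50% or more, scaled per plate between neutral and stimulator controls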
Mdm2-MdmX inh = inhibitors of human Mdm2-MdmX association, primary screen, cell-based, luminescence, split luciferase, SaOS-2, uHTS. SaOS-2 split-luciferase Mdm2/MdmX complementation. inhibition, % at 8 µM. AID 485346, 2010. Protein Mdm4 (Homo sapiens) + E3 ubiquitin-protein ligase Mdm2 (Homo sapiens), …. actives 3% (n = 330,000);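 active = inhibition of at least 50% at 8 µM in the primary screen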
Target sequence (O15151 whole entry, looked up): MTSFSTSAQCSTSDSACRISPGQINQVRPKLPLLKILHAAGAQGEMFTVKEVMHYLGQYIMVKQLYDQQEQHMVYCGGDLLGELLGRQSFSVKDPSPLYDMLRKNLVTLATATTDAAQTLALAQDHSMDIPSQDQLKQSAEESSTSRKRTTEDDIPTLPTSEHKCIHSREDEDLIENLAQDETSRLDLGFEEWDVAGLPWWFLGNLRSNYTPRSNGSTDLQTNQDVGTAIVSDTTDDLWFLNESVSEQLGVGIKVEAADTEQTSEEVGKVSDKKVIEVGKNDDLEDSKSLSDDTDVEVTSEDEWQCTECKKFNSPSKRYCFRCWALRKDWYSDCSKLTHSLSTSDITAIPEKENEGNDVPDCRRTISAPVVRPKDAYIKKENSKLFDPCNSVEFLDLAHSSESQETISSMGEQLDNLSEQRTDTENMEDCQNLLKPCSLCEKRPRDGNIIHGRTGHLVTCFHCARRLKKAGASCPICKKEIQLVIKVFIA
Target sequence (Q00987 whole entry, looked up): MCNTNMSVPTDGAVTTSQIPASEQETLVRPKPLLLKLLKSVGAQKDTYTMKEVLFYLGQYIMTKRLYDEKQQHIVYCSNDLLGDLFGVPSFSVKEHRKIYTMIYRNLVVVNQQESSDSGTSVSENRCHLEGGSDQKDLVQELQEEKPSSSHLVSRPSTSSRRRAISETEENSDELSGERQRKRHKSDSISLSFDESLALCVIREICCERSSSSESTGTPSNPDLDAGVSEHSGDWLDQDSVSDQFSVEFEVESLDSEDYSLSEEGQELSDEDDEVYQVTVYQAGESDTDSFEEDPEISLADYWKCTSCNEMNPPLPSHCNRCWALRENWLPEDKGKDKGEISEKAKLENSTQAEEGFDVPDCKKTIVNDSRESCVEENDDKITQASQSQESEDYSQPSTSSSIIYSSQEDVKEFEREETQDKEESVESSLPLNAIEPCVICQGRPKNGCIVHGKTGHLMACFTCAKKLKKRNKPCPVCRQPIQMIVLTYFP
Gli-Sufu antag = Gli-Sufu pathway antagonists, primary screen, luciferase luminescence, Sufu-KO-LIGHT cells, uHTS. AID 588413, 2011. inhibition, % at 5 µM. actives 0.74% (n = 340,000). Sufu-KO-LIGHT fibroblasts, Gli luciferase reporter luminescence;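 active = inhibition above about 55%, limit read from the data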
A number is an active result; i = inactive; nt = no result shown.

SMILES	Beta apoptosis	NR3A LBD binder	CSC inhib	MPTP block	Mdm2-MdmX inh	Gli-Sufu antag
CCOC(=O)c1c(C)[nH]c(C(=O)COC(=O)/C=C/c2ccc(OC(F)F)cc2)c1C	nt	13	nt	i	i	i
Cc1onc(-c2ccccc2Cl)c1C(=O)N1CCN(C=O)CC1	i	i	i	i	i	i
C[C@@H]1CN([C@@H](C)CO)C(=O)CCCn2cc(nn2)CO[C@H]1CN(C)S(=O)(=O)c1ccc(C#N)cc1	nt	nt	nt	i	nt	nt
COc1cccc(-c2c(C(=O)N/N=C/c3ccc(C)s3)nnn2-c2nonc2N)c1	i	12.5	i	i	i	i
O=C(/C=C/c1ccco1)NCC1OCCc2ccccc21 (stereo unspecified)	107	i	111	i	i	i
O=C(C[C@@H]1C=C[C@@H](NC(=O)C2CC2)[C@@H](CO)O1)NCc1ccccc1Cl	nt	nt	nt	i	nt	nt
Cc1ccc(S(=O)(=O)N(Cc2ccc(F)cc2)Cc2ccco2)cc1	i	12	i	i	i	i
O=C(CC1C(=O)NCCN1Cc1ccc(-c2ccccc2)cc1)NC1CCC1 (stereo unspecified)	116	i	i	i	i	i
COc1ccccc1CNc1nc(NCc2ccc(NC(C)=O)cc2)c2sccc2n1	nt	nt	nt	i	nt	nt
O=C(Nc1cccc(Cl)c1)Nc1cccc(C(=O)O)c1	i	i	i	i	i	i
Cc1nc(SCc2nc3ccc(Cl)cc3[nH]2)c2oc3ccccc3c2n1	i	i	nt	i	i	i
COC(=O)NCC(c1ccco1)N1CCN(c2ccc(OC)cc2)CC1 (stereo unspecified)	i	i	i	i	i	i
CC(C)Cn1c(SCC(=O)Nc2cc(Cl)c(Cl)cc2Cl)nc(O)cc1=O	i	i	nt	i	i	i
COc1ccc(Cl)cc1NC(=S)Nc1ccc(Cl)cn1	i	16	i	i	i	i
CCOC(=O)c1c(-c2ccccc2)csc1NC(=O)/C(C#N)=C\c1ccc(O)c(OC)c1	nt	17.7	nt	i	nt	i
O=C(NCc1ccco1)c1ccc2sc([C@@H]3O[C@H](CO)[C@H](O)[C@H](O)[C@H]3O)nc2c1	nt	nt	nt	i	nt	nt
Cc1cccc(-c2cc(C(=O)Nc3ccc4c(c3)OCCO4)c3ccccc3n2)c1	i	i	i	i	i	i
CN(C)CC1CCCCC1OC(=O)c1ccc(Cl)cc1 (stereo unspecified)	i	i	nt	i	i	i
Cc1cccc(CN(Nc2ccccc2)c2ccccc2)n1	nt	nt	nt	i	nt	nt
O=C(OCc1ccc(Cl)cc1Cl)c1cccnc1Cl	i	12.4	i	i	i	i
N=c1ncn(C2OC(CO)C(O)C2O)c2nc(Br)[nH]c12 (stereo unspecified)	nt	nt	nt	i	nt	nt
Cc1ccccc1OCC(=O)N1N=C(C(F)(F)F)CC1(O)C(C)(C)C (stereo unspecified)	i	i	nt	i	i	i
CCC(O)(Cc1ccccn1)Cc1ccccn1	nt	i	nt	i	nt	i
COc1ccc(C2Nc3ccccc3C(=O)N2c2ccccc2)cc1CSc1ccccn1 (stereo unspecified)	i	18	i	i	i	i
COc1ccc(/C=C/C(=O)NCCCc2ccccc2)cc1	i	i	i	i	i	i
SMILES	Beta apoptosis	NR3A LBD binder	CSC inhib	MPTP block	Mdm2-MdmX inh	Gli-Sufu antag
CCOc1cc(C(=S)N2CCOCC2)ccc1OC(=O)c1ccccc1	i	i	i	i	i	i
COC(=O)c1[nH]c2ccc(C)cc2c1NC(=O)CCN1CCN(C2CCCCC2)CC1	nt	nt	nt	nt	i	nt
Cc1cccc(OCc2nnc(N)s2)c1C	i	12.2	i	i	i	i
CC(=NNc1ccc2ccccc2n1)c1ccccc1O	nt	24.4	nt	i	nt	i
CC(C)(C)C1CCC(OCC(O)CN2CCCC2)CC1 (stereo unspecified)	i	i	i	i	i	i
CC(C)c1cccc(-c2csc(C(O)c3ccco3)n2)c1 (stereo unspecified)	nt	nt	nt	i	nt	nt
O=C(Nc1ccccc1)Nc1cccc(-c2cn3cccnc3n2)c1	i	13	i	i	i	i
CCOc1cc(C(=S)N2CCOCC2)ccc1OS(=O)(=O)c1ccccc1	i	11	nt	i	i	i
COc1cc(/C=C2\SC(=S)N(CC(=O)Nc3ccc(O)cc3)C2=O)cc(OC)c1OC	nt	13	nt	i	nt	i
CCN(CC)CCSc1nnc2c3ccccc3n(Cc3ccccc3)c2n1	i	i	79	i	i	i
CCCNC(=O)c1cc(C2CCCCN2C(=O)c2ccc3c(c2)CCO3)on1 (stereo unspecified)	nt	nt	nt	i	nt	nt
Cc1cccc(C2(c3cccc(C)c3)OC(=O)c3ccccc32)c1	124.4	i	i	i	i	i
O=C(O)CCN1C(=O)/C(=C\c2cccc(OCc3ccccc3)c2)SC1=S	i	10.9	i	i	i	i
c1ccc(OCCNc2ccn3nc(-c4cccs4)cc3n2)cc1	nt	nt	nt	i	nt	nt
COC(=O)CCC(=O)Nc1ccc(S(=O)(=O)Nc2nc(C)cc(C)n2)cc1	i	i	i	i	i	i
COc1ccc2cc(CCNC(=O)c3cc4ccccc4o3)c(=O)[nH]c2c1	i	21	i	i	i	i
CC(C)N1CCC(N2CCN(C3CCCCCC3)CC2CCO)CC1 (stereo unspecified)	i	i	i	i	i	i
COc1ccccc1C(=O)Nc1ccc(Br)c2cccnc12	nt	21.1	i	i	i	i
Cc1ccc(Cn2ccc(NC(=O)c3cc(-c4ccc(Cl)cc4)on3)n2)cc1	i	i	i	i	i	i
C[C@@H]1CC[C@H]2C(=O)N3[C@@H](CC[C@@H](C)[C@@H]3c3ccc(Br)cc3)C(=O)N2[C@H]1c1ccc(Br)cc1	i	i	78.7	i	i	i
O=C(NN=C1CCCCCC1)c1c[nH]c2ccccc12	i	20	i	i	i	i
CC(=O)c1cccc(NC(=S)NCCC2=CCCCC2)c1	i	i	i	i	i	i
COCCCNC(=S)N/N=C/c1cccc(OC)c1O	88	i	i	i	i	i
Cc1ccc(C(=O)Nc2ccc(N3CCN(S(C)(=O)=O)CC3)cc2)cc1	i	i	i	i	i	i
O=C(CCCc1ccccc1)Nc1ccccc1C(F)(F)F	i	i	i	i	i	i
CNc1nc(NCc2ccc(C)cc2C)c2sccc2n1	nt	nt	nt	i	nt	nt
CCOC(=O)c1c(C)oc2c1c(CN1CCN(CCO)CC1)c(O)c1ccccc12	nt	i	nt	i	nt	i
